Laboratory results taken from PubChem BioAssay AID2701 (National Center for Advancing Translational Sciences (NCATS), 2010).
The other results are listed elsewhere or left out. Results filed as inconclusive are left out. Active and inactive are the calls of the source. The call rests on the fitted dose curve; in most records, active means well fitted inhibition curve with a large enough effect; inconclusive means small, poorly fitted or top-dose-only effect, or another doubt; inactive means no such curve, though single readings can be large or run the other way.

Biological target: 4'-phosphopantetheinyl transferase ffp (Bacillus subtilis) (UniProt Q9F4F7)
Experiment: Confirmation qHTS Assay for Inhibitors of Bacillus subtilis Sfp phosphopantetheinyl transferase (PPTase)
Details: Sfp PPTase enzymatic assay, qHTS titration; series mostly up to 114 µM
From the text: The covalent attachment of a phosphopantetheinyl (4'-PP) arm to a variety of synthases and other proteins is a key posttranslational protein modification. The 4'-PP is installed on the proteins post-translationally from coenzyme A (CoA) on a conserved serine residue by action of phosphopantetheinyl transferase (PPTase) enzymes. Phosphopantetheinylation is essential for synthase activity, and removal of the PPTase gene precludes natural product synthesis in microorganisms, or in the case of fatty acid biosynthesis, renders the organism unviable. PPTase enzymes belong to a distinct structural superfamily. Within bacteria, these enzymes are grouped into two classes based upon primary structure, the AcpS-Type and Sfp-Type PPTases.
Sfp-type PPTases, corresponding to an activator of surfactin production in Bacillus subtilis, are responsible for modifying type I polyketide and nonribosomal peptide synthases of prokaryotes. Sfp-type PPTases are responsible for the activation of a variety of pathogen-associated virulence factors. Among these compounds are toxins such as mycolactone from Mycobacterium ulcerans, siderophores such as vibriobactin from Vibrio cholerae or mycobactin from Mycobacterium tuberculosis, as well as the mycolic acids which form the waxy cell wall of Mycobacteria. The biosyntheses of these natural products are considered attractive targets for drug design.
In search of small molecule Sfp-PPTase inhibitors, a fluorescence quenching assay was developed for detection of Bacillus subtilis Sfp-PPTase enzymatic activity in a miniaturized high-throughput format. The consensus ybbr acceptor peptide […] was N-terminally labeled with Black Hole Quencher-2 (BHQ-2) and used in combination with rhodamine-labeled coenzyme A as a co-substrate.
Inhibition of Sfp-PPTase was detected by recording the fluorescence intensity change over a 30-minute reaction period at a 525 nm excitation and 598 nm emission. Reagents were supplied by Michael Burkart and Timothy Foley, University of California at San Diego.
Assay Submitter: Michael Burkart, University of California, San Diego
Screening Center PI: Austin, C.P.
Screening Center: NIH Chemical Genomics Center [NCGC]
Assay Buffer: 50 mM Hepes-Na pH 7.6, 10 mM MgCl2, 0.01% Nonidet P-40, and 0.01% BSA.
3 uL of Sfp-PPTase enzyme (final concentration 15 nM) and 1 uL of substrate mixture (final concentration for rhodamine-CoA and BHQ-2-YbbR 5 uM and 12.5 uM, respectively) dispensed in columns 1, 2, 5 - 48. Columns 1 and 2 used to generate neutral control (uninhibited reaction)
Three uL of reagents, consisting of buffer (in columns 3 and 4 as negative control) and Sfp-PPTase (in columns 1, 2, 5 - 48) were dispensed into 1,536-well Greiner black solid bottom plate. Compounds (23 nL) were transferred via Kalypsys pintool equipped with 1,536-pin array. The plate was incubated for 15 min at room temperature, followed by the addition of 1 uL substrate to start the reaction. The plate was then centrifuged at 1000 rpm for 15 seconds, and the fluorescence intensity recorded on a ViewLux High-throughput CCD imager (Perkin-Elmer) using standard BODIPY optics (525 nm excitation and 598 nm emission). The plate was then incubated for 30 minutes, and a second read on the ViewLux was performed. The fluorescence intensity difference over the 30-minute period was used to calculate the respective reaction rate for each well.
Potency means the concentration at half of the fitted maximal effect.

4'-phosphopantetheinyl transferase ffp (Bacillus subtilis), sequence (Q9F4F7 whole entry, looked up): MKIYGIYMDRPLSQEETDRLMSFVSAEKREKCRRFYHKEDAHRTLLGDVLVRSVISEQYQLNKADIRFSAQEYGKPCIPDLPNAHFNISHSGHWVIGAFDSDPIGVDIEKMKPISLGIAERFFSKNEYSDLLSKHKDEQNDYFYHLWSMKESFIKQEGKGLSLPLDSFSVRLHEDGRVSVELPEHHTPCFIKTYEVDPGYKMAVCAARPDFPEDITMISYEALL

Question: With `Cc1nn2c(c1-c1ccccc1)N=C(c1ccco1)CC2c1ccccc1` (configuration not stated) as the compound, how does the Potency read?
Answer: 37.3 µM (active)

Question: With `FC(F)(F)C1CCCN(c2nsc3ccccc23)C1` (configuration not stated) as the compound, how does the Potency read?
Answer: 2.1 µM (active)

Question: For `Cc1ccc(NC(=O)c2c(NC(=O)CCC(=O)O)sc3c2CCCCC3)cc1`, which Potency is on record?
Answer: 14.8 µM (active)

Question: For `c1ccc(-c2nc(NCc3ccco3)c3ccccc3n2)cc1`, which Potency is on record?
Answer: inactive

Question: `Cc1ccc(/C=C(\C#N)C(=O)Nc2cccc3ncccc23)o1` was tested. Which Potency did it give?
Answer: 26.4 µM (active)

Question: With `COc1ccc(OCc2nnc3n2N=C(c2ccccc2)C(CC(=O)O)S3)cc1` (configuration not stated) as the compound, how does the Potency read?
Answer: 2.35 µM (active)

Question: `CCC(c1nnnn1Cc1ccco1)N(Cc1cc2cc(OC)ccc2[nH]c1=O)C1CCCCC1` (configuration not stated) was tested. Which Potency did it give?
Answer: 9.37 µM (active)

Question: How did the Potency turn out when `CC(C)(C)c1nnc(NC(=O)C2c3ccccc3Oc3ccccc32)s1` was run?
Answer: 4.69 µM (active)

Question: With `OCCN1CCN(C(=S)c2ccc(-c3ccccc3)cc2)CC1` as the compound, how does the Potency read?
Answer: 14.8 µM (active)

Question: Which Potency does the source give for `O=c1[nH]c2ccccc2n2c(-c3ccccc3)nnc12` here?
Answer: 2.1 µM (active)

Question: `NC(=O)c1c(NC(=O)CSc2nnc(-c3ccco3)n2N)sc2c1CCCC2` was tested. Which Potency did it give?
Answer: 14.8 µM (active)

Question: Which Potency does the source give for `CCCOC(=O)Nc1sc2c(c1C(=O)OCC)CCC2` here?
Answer: 29.6 µM (active)
